Compound activity as filed in PubChem BioAssay.
In the library only some 7.9% were active in any assay of this set; here they are far more common.
Lassa entry inh = inhibitors of Lassa virus binding or cell entry | hit rate 1.2% among 300,000 | AID 540256 | Lassa virus pseudotype entry inhibition, cell reporter | Potency, µM (top dose mostly 37.9 µM), inactives show at the highest dose activity change, negative = inhibition, actives largely listed as inhibitors; calls by dose curve; tested in HEK293 cells; further: potency means the concentration at half of the fitted maximal effect; nearly all actives have a fitted effect of over 50% in size
HCV inh = inhibitors of hepatitis C virus infection; Huh7.5.1 HCVcc-Cre infection, luciferase reporter, 44 h; Potency, µM (top dose mostly 41.8 µM), without a hit: at the highest dose activity change, negative = inhibition, usual class: inhibitors; hit rate 3.4% among 340,000; active means well fitted inhibition curve with a large enough effect; inconclusive means small, poorly fitted or top-dose-only effect, or another doubt; inactive means no such curve, though single readings can be large or run the other way; further: potency means the concentration at half of the fitted maximal effect
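Cells (1,000/well) were plated 4 h before compound, then infected with HCVcc-Cre virus (~0.5 moi). After 44 h further culture, infection was read as luciferase luminescence following a 15 min substrate incubation at room temperature.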
HCMV antiviral = human cytomegalovirus inhibition. HFF cells, HCMV-luciferase reporter, 72 h; active compounds read low. activity change, negative = inhibition, % at 57.5 µM. hit rate 4.5% among 410,000; in the data active means activity change below about -60%; inconclusive means no clear call, values can overlap the other calls; inactive means above about -39%
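Screen run at 2 compound doses on HFFs infected with reporter HCMV, MOI 1 PFU/cell. Luciferase activity from cell lysates at 72 h post infection gave inhibition relative to buffer-only and Salinomycin wells.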
Marburg entry inh = Marburg virus entry inhibition. Marburg virus pseudotyped entry inhibition, cell reporter. Potency, µM (top dose mostly 37.8 µM), inactives show at the highest dose activity change, negative = inhibition, actives largely listed as inhibitors. hit rate 1.8% among 300,000. AID 540276; calls by dose curve; tested in HEK293 cells; further: potency means the concentration at half of the fitted maximal effect
FMDV inh = foot and mouth disease virus antiviral activity; Potency, µM (series often up to 57.9 µM), without a hit: top-dose activity change, negative = inhibition, usual class: inhibitors; hit rate 1.2% among 410,000; FMDV antiviral cell-based qHTS; calls by dose curve; tested in HEK293T cells; further: read-out not given here; potency means the concentration at half of the fitted maximal effect; nearly all actives have a fitted effect of over 45% in size
* marks the source's active call; other numbers are inactive results; ? = inconclusive; nt = no result given; [ ] = another dose, or the depositor's remark. On the % scale 0 is the no-effect control and ±100 the full control effect.

SMILES	Lassa entry inh	HCV inh	HCMV antiviral	Marburg entry inh	FMDV inh
Cc1ccccc1-c1nc2c(c(SCc3cccc(Cl)c3)n1)Cc1c(CO)cnc(C)c1O2	29.0%[46.1 µM]	nt	10.6	nt	4.2%
Cc1ccc(S(=O)(=O)n2ccc3c(OCCOCCNCc4ccc(F)cc4)cccc32)cc1	?	?	-101.3*	?	?
CCOC(=O)[C@]12Cc3ccccc3[C@H]1N(Cc1ccccc1)C(=O)c1ccccc12	nt	19.7%	-5.4	nt	-1.0%
COc1cc(NC(=O)Nc2cccc([N+](=O)[O-])c2)cc(OC)c1	4.0%	-8.0%	-34.2	-20.7%[46.1 µM]	-8.7%
O=C(C1CCCN(S(=O)(=O)c2cccc3nsnc23)C1)N1CCc2ccccc21 (configuration not stated)	-2.3%	?	-10.7	-17.4%	25.1µM*
COc1ccc(S(=O)(=O)Nc2cc3c4c(oc3c3ccccc23)CC(C)(C)CC4=O)cc1	?	?	-19.5	14.6µM*	19.9%
O=C(CSc1cn(CCNC(=O)c2c(F)cccc2F)c2ccccc12)Nc1ccccc1F	-10.9%[46.1 µM]	nt	-18.7	?	-7.8%
CCOc1c(OC(C)=O)ccc(/C=C/c2ccc3cccc(OC)c3n2)c1[N+](=O)[O-]	?	10µM*	12.0	4.5%	12.3%
O=C(N[C@H]1CC[C@@]23CCCN2C(=O)CCC[C@H]3[C@H]1Cc1ccccc1)c1cccc(C(F)(F)F)c1	nt	nt	-1.3	nt	nt
CCC(=O)c1ccc(OCC(=O)NCC2COc3ccccc3O2)cc1 (configuration not stated)	nt	0.9%	-13.6	nt	-29.3%
CCOC(=O)c1cccn1C1C(=O)N(Cc2ccc(C(F)(F)F)cc2)c2ccccc21 (configuration not stated)	nt	nt	-5.3	nt	nt
COc1cc(-c2nnc(COc3ccc4cc(Br)ccc4c3)o2)cc(OC)c1OC	-8.5%	-29.5%	33.7	?	9.9%
CCOC(=O)c1sc(NC(=O)CNCc2cccnc2)c(C(=O)OCC)c1C	-14.3%	-16.8%	-62.0*	?	?
O=C(COC(=O)c1cccc(S(=O)(=O)N2CCc3ccccc3C2)c1)NCc1ccco1	-0.6%	10.7%	-26.9	-16.0%	6.6%
CC(C)(C)OC(=O)N1CCC[C@H]1c1nnc(SCc2ccccc2Cl)o1	?	0.0%	10.4	-15.7%	-24.4%
CN(C(=O)CSc1nc2ccc(NC(=O)c3cccs3)cc2s1)c1ccccc1	?	nt	-75.7*	-25.1%[46.1 µM]	?
CCCCCCSc1cccc(-c2nc3cc(C)ccn3c2NCc2ccccc2)c1	nt	-21.4%	55.4	nt	-25.4%
COc1ccc(NS(=O)(=O)c2ccc3oc(SC(C)C(N)=O)nc3c2)cc1 (configuration not stated)	?	10µM*	nt	?	-22.6%
CSc1nc(-c2ccccc2)cc(C)c1C#N	-19.7%	10µM*	26.0	10.1%[46.1 µM]	-19.4%
COc1ccc(CCNC(=O)c2ccc3c(c2)N(Cc2cccc(Cl)c2)C(=O)CS3)cc1OC	?	nt	-61.1*	?	-20.7%
COc1ccc(-c2nc3c(C(=O)NCCN(C)C)cccc3c3ccccc23)cc1	?	?	-34.5	?	-23.5%
O=C1CC(C(=O)N2CCOc3ccc(CN4CCC(Oc5cccnc5)CC4)cc3C2)c2ccccc21 (configuration not stated)	nt	nt	nt	nt	-17.5%
CCOc1c2ccc(C(=O)NCc3ccc4c(c3)OCO4)cc2nn1CCOC	nt	-4.2%	-10.1	nt	35.6%
O=C(CCc1ccccc1)NC1CC(=O)N(c2cccc(F)c2)C1 (configuration not stated)	14.6%[46.1 µM]	nt	40.2	nt	-14.0%
CCCC(=O)N1CC2(CCN(C(C)=O)CC2)c2c(n(C)c3cc(OC)ccc23)[C@H]1CO	nt	nt	12.3	nt	nt
SMILES	Lassa entry inh	HCV inh	HCMV antiviral	Marburg entry inh	FMDV inh
COc1ccc(CCNC(=O)C(=O)NCCC2CCCCN2S(=O)(=O)c2cccs2)cc1 (configuration not stated)	?	?	-29.6	-17.5%	31.6µM*
CN(C)CCCNc1nc2cc(-c3ccc(F)cc3)sc2c(=O)n1C	nt	nt	-37.8	nt	-2.7%
CN(c1ccccc1)c1nc(N)c([N+](=O)[O-])c(Nc2cccc(F)c2)n1	nt	?	14.0	nt	?
COc1cccc(C2(CSc3nnc(-c4cc(OC)c(OC)c(OC)c4)o3)OCCO2)c1	11.2µM*	?	-21.6	-16.4%	?
Cc1ccc(C)c(S(=O)(=O)NCCOc2nc(NC(C)C)nc(NC(C)C)n2)c1	-14.8%	-28.8%	1.8	?	nt
CSc1nc(C)cc(OCCNS(=O)(=O)c2cc(C)ccc2C)n1	16.2%	22.4µM*	-8.3	-8.8%	9.0%
CCOC(=O)c1ccc(NC(=O)c2cn3c4c(ccc(Cl)c4c2=O)OC(C)C3)cc1 (configuration not stated)	13.1%[46.1 µM]	nt	1.1	nt	-13.1%
COc1ccc(CN(CCC(c2ccccc2)c2ccc(OC(C)C)cc2)C(=O)CCl)cc1OC (configuration not stated)	?	?	-99.8*	?	4.47µM*
Cc1ccc(Cl)cc1N1CCN(C(=O)CN2C(=O)COc3ccc(S(=O)(=O)N4CCC(C)CC4)cc32)CC1	-5.4%[46.1 µM]	nt	-5.2	7.5%[46.1 µM]	-15.7%
CCc1cccc(C)c1NC(=O)Cn1nc(C)c2nn(-c3ccc(Cl)cc3)c(C)c2c1=O	-23.8%[46.1 µM]	nt	-61.6*	nt	-23.8%
Cc1cc(Cl)cc(C)c1OCCCCCn1ccnc1	nt	?	-22.9	nt	?
COc1ccc(OC)c(NS(=O)(=O)c2ccc(-c3coc(C)n3)cc2)c1	nt	?	nt	nt	-16.8%
CCOC(=O)c1ccc(Nc2cc(C)nc(-c3ccccc3)n2)cc1	nt	?	-76.4*	nt	-22.2%
O=C(Cn1c(=O)n(-c2ccc(F)c(Cl)c2)c(=O)c2sc3ccccc3c21)NC1CCCC1	4.0%[46.1 µM]	nt	8.1	-7.9%[46.1 µM]	-0.3%
COc1ccc(OC)c(NC(=O)CN(Cc2ccc(F)cc2)C2CCCCC2)c1	?	?	-93.2*	?	?
CCOC(=O)C1=C(CC)Nc2ccccc2N=C1NC(=O)Nc1ccc(Cl)c(Cl)c1	?	?	-97.8*	?	-17.4%
COc1cccc(/C=C2/SC(=S)N(CCC(=O)N3CCOCC3)C2=O)c1	?	?	-4.2	5.01µM*	17.7%
O=[N+]([O-])c1ccc(/C=N/Nc2ccc3ccccc3c2)o1	2.9%	-8.9%	-71.6*	-10.9%	-16.7%
Cc1ccsc1C(=O)N(Cc1cc2ccc(F)cc2nc1N1CCC(O)CC1)CC1CCCO1 (configuration not stated)	nt	nt	nt	nt	0.2%
COC(=O)c1ccc(Nc2cc(C)nc(-c3ccccc3O)n2)cc1	-11.5%	-16.9%	-9.3	-2.7%	-17.5%
Cc1ccc(N=N/C(=C\O)C(=O)c2ccc(Cl)cc2)cc1	?	10µM*	-87.1*	?	?
CCCCN1C(=O)C(CC(=O)NCC2CCCCC2)CC(C(=O)N(CC)CC)=C1C (configuration not stated)	nt	nt	6.7	nt	-1.9%
CCN(CC)CCN(C(=O)c1cc2c(ccc3ccccc32)oc1=O)c1nc2cc3c(cc2s1)OCCO3	11.3%[46.1 µM]	-23.4%	-98.3*	?	-1.9%
COc1ccc(CCNC(=O)CN2CCN(c3cccc(Cl)c3)CC2)cc1OC	-8.5%	10µM*	10.8	-29.2%	-26.9%
CCOc1ccc(/C=N/NS(=O)(=O)c2ccc(C)cc2)cc1OC	nt	3.4%	19.2	nt	0.0%
Cc1cc(C(=O)Cn2nnc(-c3ccc(Cl)cc3)n2)c(C)n1CC1CCCO1 (configuration not stated)	?	7.94µM*	?	-18.6%	nt
